In the supplement of paper PMC10849652:
Of roughly 7,900 targets only a part is listed; those with a hit were picked by preference. About 0.6% of all pairs of compound and target were hits. Unmarked numbers belong to inactive results.

What was measured:
Test in all cases: log2 fold change, soluble protein after heating vs DMSO (PISA); higher = thermal stabilisation; K562 cells, 10 uM, 30 min; active = over 0.2 and 3.5 SD of the protein, either way, in both replicates (recomputed)
[1] = compound: NC(=O)Nc1cc(-c2cccc(F)c2)sc1C(=O)N[C@H]1CCCNC1
Procedure, shortened: (§1)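 Quantification of soluble protein used TMTpro 16plex LC-MS/MS, with channel sums equalised. Samples were the supernatant after 21,000xg for 90 min of pooled aliquots from K562 cells (2×10^6 cells/mL) treated with 10 μM compound for 30 min, heated for 3 min over 48°C-58°C, and extracted in PBS with 0.5% NP-40 at 4°C. Values, from duplicates, describe thermal stability against control samples on a log2 fold-change scale.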

[2] = compound: NC(=O)c1cnc(N[C@@H]2CCCC[C@@H]2N)nc1Nc1cccc(-n2nccn2)c1
Procedure, shortened: as §1

[3] = compound: NC1(c2ccc(-c3nc4ccn5c(=O)[nH]nc5c4cc3-c3ccccc3)cc2)CCC1
Procedure, shortened: as §1

[4] = compound: NCC(=O)Nc1ccc(-n2nc(C(F)(F)F)cc2-c2ccc3c(ccc4ccccc43)c2)cc1
Procedure, shortened: as §1

[5] = compound: Nc1ccccc1NC(=O)c1ccc(CNC(=O)OCc2cccnc2)cc1 [entinostat]
Procedure, shortened: as §1

[6] = compound: O=C(CCCCCCC(=O)Nc1ccccc1)NO [vorinostat]
Procedure, shortened: as §1

[7] = compound: O=C(CCCCCCNC(=O)c1cnc(N(c2ccccc2)c2ccccc2Cl)nc1)NO [citarinostat]
Procedure, shortened: as §1

[8] = compound: O=C(O)c1ccc2c(c1)nc(Nc1cccc(Cl)c1)c1ccncc12 [silmitasertib]
Procedure, shortened: as §1

[9] = compound: O=C1NC(=O)C(c2cnc3ccccn23)=C1c1cn2c3c(cc(F)cc13)CN(C(=O)N1CCCCC1)CC2
Procedure, shortened: as §1

[10] = compound: c1cc(OCCN2CCCCC2)cc(-c2n[nH]c3ccc(-c4nnc[nH]4)cc23)c1
Procedure, shortened: as §1

Sequence of UniProt P32019 (P32019 whole entry, looked up): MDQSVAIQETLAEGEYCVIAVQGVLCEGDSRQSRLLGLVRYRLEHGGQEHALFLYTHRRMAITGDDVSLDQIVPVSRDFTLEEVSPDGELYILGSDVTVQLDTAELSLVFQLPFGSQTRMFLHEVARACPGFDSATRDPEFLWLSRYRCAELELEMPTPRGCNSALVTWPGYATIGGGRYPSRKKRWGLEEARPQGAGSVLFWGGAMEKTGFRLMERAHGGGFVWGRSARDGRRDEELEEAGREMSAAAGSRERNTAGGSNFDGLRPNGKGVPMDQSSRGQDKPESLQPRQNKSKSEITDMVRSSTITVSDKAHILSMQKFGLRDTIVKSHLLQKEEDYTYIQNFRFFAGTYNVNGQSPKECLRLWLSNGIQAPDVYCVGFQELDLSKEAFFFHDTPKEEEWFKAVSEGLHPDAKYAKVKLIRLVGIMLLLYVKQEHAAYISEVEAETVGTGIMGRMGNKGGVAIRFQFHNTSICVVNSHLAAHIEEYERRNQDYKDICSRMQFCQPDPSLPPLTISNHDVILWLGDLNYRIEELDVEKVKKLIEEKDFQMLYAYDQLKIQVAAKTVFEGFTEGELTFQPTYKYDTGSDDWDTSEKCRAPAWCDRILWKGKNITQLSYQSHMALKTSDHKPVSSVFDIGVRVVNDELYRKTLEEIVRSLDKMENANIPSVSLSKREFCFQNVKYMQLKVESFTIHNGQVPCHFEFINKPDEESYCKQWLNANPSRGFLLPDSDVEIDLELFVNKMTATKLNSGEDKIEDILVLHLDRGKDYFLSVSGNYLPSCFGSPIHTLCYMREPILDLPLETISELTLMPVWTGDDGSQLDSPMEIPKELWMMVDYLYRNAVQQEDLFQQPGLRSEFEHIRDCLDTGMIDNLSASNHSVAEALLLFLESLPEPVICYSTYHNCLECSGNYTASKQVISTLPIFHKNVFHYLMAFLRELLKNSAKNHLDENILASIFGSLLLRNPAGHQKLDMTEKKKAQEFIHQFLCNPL
Sequence of UniProt Q86X29 (Q86X29 whole entry, looked up): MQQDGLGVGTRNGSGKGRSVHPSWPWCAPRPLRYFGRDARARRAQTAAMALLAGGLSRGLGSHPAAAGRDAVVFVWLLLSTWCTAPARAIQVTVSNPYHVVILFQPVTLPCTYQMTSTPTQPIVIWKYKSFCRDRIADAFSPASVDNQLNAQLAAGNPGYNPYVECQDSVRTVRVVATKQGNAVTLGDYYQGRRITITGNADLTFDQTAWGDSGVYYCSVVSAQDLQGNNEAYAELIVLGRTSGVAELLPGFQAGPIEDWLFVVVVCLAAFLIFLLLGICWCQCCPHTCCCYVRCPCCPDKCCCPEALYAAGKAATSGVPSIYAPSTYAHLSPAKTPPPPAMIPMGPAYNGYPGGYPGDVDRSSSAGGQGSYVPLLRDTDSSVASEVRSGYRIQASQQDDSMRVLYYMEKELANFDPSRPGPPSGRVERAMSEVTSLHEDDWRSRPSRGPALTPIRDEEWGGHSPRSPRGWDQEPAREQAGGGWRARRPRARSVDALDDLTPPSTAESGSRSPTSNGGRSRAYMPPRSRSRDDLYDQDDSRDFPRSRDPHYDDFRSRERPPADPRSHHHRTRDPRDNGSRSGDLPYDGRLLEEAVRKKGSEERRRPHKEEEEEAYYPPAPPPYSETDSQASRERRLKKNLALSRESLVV
Sequence of UniProt P43362 (P43362 whole entry, looked up): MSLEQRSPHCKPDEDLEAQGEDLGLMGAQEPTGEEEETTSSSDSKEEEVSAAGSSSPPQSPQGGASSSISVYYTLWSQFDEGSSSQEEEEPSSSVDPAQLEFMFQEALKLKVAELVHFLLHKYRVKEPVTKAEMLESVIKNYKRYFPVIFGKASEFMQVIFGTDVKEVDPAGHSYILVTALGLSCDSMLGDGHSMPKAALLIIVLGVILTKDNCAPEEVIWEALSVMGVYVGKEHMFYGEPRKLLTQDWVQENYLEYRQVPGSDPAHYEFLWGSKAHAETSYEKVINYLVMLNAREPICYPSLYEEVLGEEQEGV
Sequence of UniProt Q96PC5 (Q96PC5 whole entry, looked up): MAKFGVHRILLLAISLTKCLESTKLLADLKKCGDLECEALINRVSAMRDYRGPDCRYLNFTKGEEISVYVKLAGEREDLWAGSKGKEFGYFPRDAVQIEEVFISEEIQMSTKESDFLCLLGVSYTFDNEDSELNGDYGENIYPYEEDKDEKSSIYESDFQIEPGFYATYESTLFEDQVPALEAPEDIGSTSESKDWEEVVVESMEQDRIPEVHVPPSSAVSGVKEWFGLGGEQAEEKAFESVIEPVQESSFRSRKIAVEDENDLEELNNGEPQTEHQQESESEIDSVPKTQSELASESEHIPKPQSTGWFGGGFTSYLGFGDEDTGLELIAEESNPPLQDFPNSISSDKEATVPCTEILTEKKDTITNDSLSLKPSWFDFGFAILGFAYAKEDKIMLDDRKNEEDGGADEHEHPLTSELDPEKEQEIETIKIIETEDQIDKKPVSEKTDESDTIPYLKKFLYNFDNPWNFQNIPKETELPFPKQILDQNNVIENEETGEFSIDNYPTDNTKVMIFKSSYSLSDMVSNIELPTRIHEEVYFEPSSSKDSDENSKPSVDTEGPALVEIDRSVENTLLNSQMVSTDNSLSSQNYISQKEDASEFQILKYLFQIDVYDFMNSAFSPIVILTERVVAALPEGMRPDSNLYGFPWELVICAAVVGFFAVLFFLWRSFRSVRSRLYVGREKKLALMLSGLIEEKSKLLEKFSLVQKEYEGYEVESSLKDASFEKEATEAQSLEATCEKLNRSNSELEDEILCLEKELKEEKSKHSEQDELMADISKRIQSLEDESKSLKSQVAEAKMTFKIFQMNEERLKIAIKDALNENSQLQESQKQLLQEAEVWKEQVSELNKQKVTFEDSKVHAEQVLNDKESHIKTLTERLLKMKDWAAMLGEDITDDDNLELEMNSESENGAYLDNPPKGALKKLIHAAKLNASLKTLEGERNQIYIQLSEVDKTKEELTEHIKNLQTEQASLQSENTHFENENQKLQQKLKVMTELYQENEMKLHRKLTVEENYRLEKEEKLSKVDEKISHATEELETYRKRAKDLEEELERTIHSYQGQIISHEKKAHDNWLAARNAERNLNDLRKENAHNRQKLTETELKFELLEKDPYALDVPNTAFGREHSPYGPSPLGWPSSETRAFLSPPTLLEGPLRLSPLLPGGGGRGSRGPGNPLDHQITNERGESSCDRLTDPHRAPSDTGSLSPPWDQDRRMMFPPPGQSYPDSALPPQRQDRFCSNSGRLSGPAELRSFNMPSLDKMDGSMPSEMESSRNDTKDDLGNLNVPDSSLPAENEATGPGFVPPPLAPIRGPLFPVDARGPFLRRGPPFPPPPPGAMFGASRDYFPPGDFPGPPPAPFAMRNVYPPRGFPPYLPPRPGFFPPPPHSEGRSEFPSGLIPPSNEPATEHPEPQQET
Sequence of UniProt P23276 (P23276 whole entry, looked up): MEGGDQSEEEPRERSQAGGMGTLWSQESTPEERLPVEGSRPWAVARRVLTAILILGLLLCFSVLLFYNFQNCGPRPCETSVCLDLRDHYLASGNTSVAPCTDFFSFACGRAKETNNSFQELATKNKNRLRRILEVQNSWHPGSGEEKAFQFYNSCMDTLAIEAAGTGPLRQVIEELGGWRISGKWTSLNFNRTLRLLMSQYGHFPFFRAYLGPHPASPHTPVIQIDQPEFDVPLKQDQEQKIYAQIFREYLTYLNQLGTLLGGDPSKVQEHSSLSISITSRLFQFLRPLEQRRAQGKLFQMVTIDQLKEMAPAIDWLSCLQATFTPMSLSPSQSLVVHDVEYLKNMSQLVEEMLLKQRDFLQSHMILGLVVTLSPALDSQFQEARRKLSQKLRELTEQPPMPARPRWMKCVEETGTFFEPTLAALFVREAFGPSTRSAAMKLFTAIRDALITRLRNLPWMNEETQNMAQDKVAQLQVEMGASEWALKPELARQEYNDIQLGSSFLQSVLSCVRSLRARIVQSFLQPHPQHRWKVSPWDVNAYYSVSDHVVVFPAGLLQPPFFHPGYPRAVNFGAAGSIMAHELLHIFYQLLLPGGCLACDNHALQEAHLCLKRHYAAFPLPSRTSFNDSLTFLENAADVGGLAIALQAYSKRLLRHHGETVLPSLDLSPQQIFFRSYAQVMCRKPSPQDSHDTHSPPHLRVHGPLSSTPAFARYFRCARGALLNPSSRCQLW
Sequence of UniProt Q8WV07 (Q8WV07 whole entry, looked up): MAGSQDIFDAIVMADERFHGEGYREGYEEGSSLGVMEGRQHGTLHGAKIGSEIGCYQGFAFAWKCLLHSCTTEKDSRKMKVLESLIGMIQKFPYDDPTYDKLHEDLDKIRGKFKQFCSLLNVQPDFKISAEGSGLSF
Sequence of UniProt P45984 (P45984 whole entry, looked up): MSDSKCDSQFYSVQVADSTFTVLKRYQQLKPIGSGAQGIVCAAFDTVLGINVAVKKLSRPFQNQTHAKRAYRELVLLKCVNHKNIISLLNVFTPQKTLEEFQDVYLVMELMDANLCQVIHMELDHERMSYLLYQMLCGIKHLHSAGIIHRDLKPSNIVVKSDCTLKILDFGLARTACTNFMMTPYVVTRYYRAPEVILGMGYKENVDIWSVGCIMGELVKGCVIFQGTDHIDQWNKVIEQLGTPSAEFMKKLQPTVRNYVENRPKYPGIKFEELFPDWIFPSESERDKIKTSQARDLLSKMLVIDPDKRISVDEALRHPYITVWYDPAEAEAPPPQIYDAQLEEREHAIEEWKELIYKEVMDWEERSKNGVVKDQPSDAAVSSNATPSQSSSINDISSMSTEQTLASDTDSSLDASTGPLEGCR
Sequence of UniProt Q8NE86 (Q8NE86 whole entry, looked up): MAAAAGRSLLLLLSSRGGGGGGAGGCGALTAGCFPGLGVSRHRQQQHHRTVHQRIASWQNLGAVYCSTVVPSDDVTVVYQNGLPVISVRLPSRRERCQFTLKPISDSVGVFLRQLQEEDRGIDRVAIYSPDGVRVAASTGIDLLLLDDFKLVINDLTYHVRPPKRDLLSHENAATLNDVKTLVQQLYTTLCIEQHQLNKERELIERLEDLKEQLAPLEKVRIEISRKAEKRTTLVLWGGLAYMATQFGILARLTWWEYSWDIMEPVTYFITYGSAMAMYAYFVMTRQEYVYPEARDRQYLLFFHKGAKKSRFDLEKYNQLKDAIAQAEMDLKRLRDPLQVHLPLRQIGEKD

| Target | log2 fold change [1] | log2 fold change [2] | log2 fold change [3] | log2 fold change [4] | log2 fold change [5] | log2 fold change [6] | log2 fold change [7] | log2 fold change [8] | log2 fold change [9] | log2 fold change [10] |
| --- | --- | --- | --- | --- | --- | --- | --- | --- | --- | --- |
| INPP5B (UniProt P32019) | 0.106 | -0.066 | -0.003 | -0.108 | 0 | 0.128 | -0.016 | 0.167 | 0.118 | 0.014 |
| LTO1 (UniProt Q8WV07) | -0.077 | 0.009 | -0.011 | 0.094 | -0.097 | 0.005 | 0.044 | 0.158 | -0.015 | -0.126 |
| LENG8 (UniProt Q96PV6) | -0.012 | -0.075 | 0.042 | -0.198 | 0.085 | 0.298 | 0 | 0.09 | -0.144 | -0.091 |
| KLC2 (UniProt Q9H0B6) | -0.149 | -0.084 | -0.134 | -0.044 | 0.031 | 0.044 | 0.061 | 0.063 | 0.007 | -0.082 |
| KDELR2 (UniProt P33947) | -0.071 | 0.063 | -0.073 | -0.133 | -0.02 | -0.238 | -0.026 | -0.018 | -0.031 | -0.097 |
| IKZF1 (UniProt Q13422) | 0.164 | -0.084 | 0.21 | -0.03 | 0.064 | 0.003 | 0.019 | -0.202 | 0.004 | -0.061 |
| MAGEA9 (UniProt P43362) | -0.017 | -0.027 | -0.243 | 0.033 | 0 | 0.132 | 0.013 | 0.052 | -0.079 | -0.106 |
| IRAK4 (UniProt Q9NWZ3) | 0.349 (active) | -0.088 | -0.281 (active) | -0.008 | 0.053 | 0.05 | 0.002 | 0.027 | -0.024 | -0.019 |
| MIEF1 (UniProt L0R8F8) | 0.085 | 0.094 | 0.047 | 0.002 | 0.007 | -0.012 | 0.039 | -0.021 | -0.063 | -0.056 |
| MDC1 (UniProt Q14676) | 0.115 | -0.075 | -0.054 | 0.153 | 0.001 | -0.164 | 0.062 | -0.116 | -0.026 | -0.086 |
| KPNA1 (UniProt P52294) | -0.02 | -0.014 | -0.047 | -0.058 | 0.099 | 0.036 | 0.166 | 0.088 | 0.064 | -0.037 |
| MFF (UniProt Q9GZY8) | -0.098 | -0.224 (active) | -0.125 | -0.102 | -0.015 | 0.006 | -0.007 | 0.04 | -0.06 | -0.135 |
| KIAA1324L (UniProt A8MWY0) | -0.016 | -0.015 | -0.138 | 0.009 | -0.067 | 0.003 | 0.004 | -0.014 | -0.013 | -0.094 |
| IRF2BPL (UniProt Q9H1B7) | 0.032 | 0.011 | 0.013 | -0.004 | -0.024 | 0.007 | -0.001 | 0.027 | -0.218 (active) | -0.03 |
| MAPK9 (UniProt P45984) | -0.058 | -0.023 | -0.053 | -0.022 | -0.028 | -0.058 | -0.022 | -0.012 | -0.102 | 0.187 |
| MCU (UniProt Q8NE86) | 0.005 | -0.059 | -0.142 | -0.131 | 0.034 | -0.013 | 0.075 | -0.007 | -0.034 | -0.052 |
| KCTD10 (UniProt Q9H3F6) | 0.065 | 0.226 | 0.028 | 0.077 | -0.014 | -0.001 | -0.05 | -0.042 | -0.088 | -0.025 |
| ILKAP (UniProt Q9H0C8) | 0.015 | -0.052 | -0.224 | -0.164 | 0.038 | 0.06 | 0.123 | 0.004 | -0.144 | -0.003 |
| MIA2 (UniProt Q96PC5) | 0.03 | -0.03 | 0.06 | -0.032 | -0.009 | 0.009 | 0.059 | 0.083 | -0.045 | -0.058 |
| KEL (UniProt P23276) | -0.004 | 0.088 | -0.215 | 0.017 | -0.022 | 0.03 | 0.019 | 0.108 | 0.115 | -0.001 |
| LSR (UniProt Q86X29) | -0.135 | 0.066 | 0.066 | 0.039 | -0.054 | -0.027 | 0.006 | -0.036 | 0.03 | -0.012 |
| LPIN1 isoform 7 (UniProt Q14693) | -0.006 | -0.011 | -0.039 | -0.03 | -0.027 | 0.136 | 0.001 | -0.139 | -0.098 | -0.048 |
| INTS7 (UniProt Q9NVH2) | -0.076 | 0.037 | 0.001 | -0.045 | -0.095 | 0.049 | -0.007 | 0.055 | 0.092 | 0.01 |
| ILVBL (UniProt A1L0T0) | -0.053 | -0.036 | -0.022 | -0.007 | -0.041 | 0.002 | 0.064 | -0.008 | -0.009 | -0.064 |
| IWS1 (UniProt Q96ST2) | -0.049 | 0.034 | -0.028 | -0.171 | 0.012 | -0.008 | -0.059 | 0.054 | -0.032 | 0 |
| MFSD5 isoform 2 (UniProt Q6N075) | -0.037 | 0.035 | -0.137 | -0.089 | -0.099 | -0.093 | -0.009 | -0.033 | -0.193 | -0.049 |
| LBR (UniProt Q14739) | 0.025 | -0.008 | 0.004 | -0.003 | 0.023 | 0.021 | -0.021 | -0.085 | 0.012 | 0.082 |
